Measurements as given in the supplement of paper PMC12494721.
Where a name gives a salt, the structure may show the parent alone.

system: Escherichia coli IAI1; assay: fold change of Cadaverine concentration vs plate DMSO controls (fold change (ratio)); higher = more amine produced, active = hit call of the paper (significant change in both replicates, either direction); conditions: incubation time: 27 h, anaerobic, 37 °C
Procedure, shortened: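 Each value is the fold change relative to DMSO-only wells on the same plate. Four gut bacterial strains were grown anaerobically in mGAM at 37 °C for 27 h in 80 µL wells, starting at OD 0.1 before a 1:1 dilution, with compounds at 20 µM final (sweeteners 50 µM). Whole cultures were extracted with cold acetonitrile/methanol containing 0.1% formic acid, centrifuged, and amines were quantified by LC–triple-quadrupole MS (dynamic MRM) against external calibration curves with within-batch drift correction. Values are means of 2 biological replicates.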

Fold change of Cadaverine concentration, active:
Oc1c(Cl)cc(Cl)cc1Sc1cc(Cl)cc(Cl)c1O [Bithionol] (20 µM) 1.51, CO[C@@]1(NC(=O)C2SC(=C(C(N)=O)C(=O)O)S2)C(=O)N2C(C(=O)O)=C(CSc3nnnn3C)CS[C@@H]21 (some centres undefined) [Cefotetan] (20 µM) 2.18

Fold change of Cadaverine concentration, inactive:
N#CC(c1ccc(Cl)cc1)c1c(Cl)cc(-n2ncc(=O)[nH]c2=O)cc1Cl (centres undefined) [Diclazuril] (20 µM) 0.99, CN(C)CCCN1c2ccccc2Sc2ccc(C(F)(F)F)cc21 [Triflupromazine hydrochloride] (20 µM) 1.08, CCC(=O)OCC(=O)[C@@]1(OC(=O)CC)[C@@H](C)C[C@H]2[C@@H]3CCC4=CC(=O)C=C[C@]4(C)[C@@]3(Cl)[C@@H](O)C[C@@]21C [Beclomethasone dipropionate] (20 µM) 1.02, O=C1CN(/N=C/c2ccc(-c3ccc([N+](=O)[O-])cc3)o2)C(=O)N1 [Dantrolene sodium salt] (20 µM) 1.06, CC(C)(C(=O)O)c1ccc(C(O)CCCN2CCC(C(O)(c3ccccc3)c3ccccc3)CC2)cc1 (centres undefined) [Fexofenadine hydrochloride] (20 µM) 1.02, C[C@H]1[C@@H](O)O[C@@H]2O[C@@]3(C)CC[C@H]4[C@H](C)CC[C@@H]1[C@@]24OO3 [Artenimol] (20 µM) 1.02, CC(C)(C)NC[C@H](O)COc1ccccc1C1CCCC1 [Penbutolol sulfate] (20 µM) 1.02
